# According to ChEMBL document CHEMBL4296182, “CO-ADD screening of NIH NCI Diversity Set V”:
# For some of these results: Entries with a potency or affinity are not part of this list.
# Tested on: Acinetobacter baumannii
# Assay: Antibacterial activity against Acinetobacter baumannii ATCC 19606 (CO-ADD:GN_034); MIC in CAMBH media using NBS plates, by Resazurin F(560/590)
# Type: functional
# Settings: Concentration 20 uM, ASSAY_TEST Inhibition of Bacterial Growth, detection method Resazurin, Fluorescence (ex560/em590), MEDIA CAMHB, plate type 384well, CORNING #3640, time 18 hr
row,SMILES,Inhibition [%]
1,CC(=O)Nc1c(C)cc(OCC(=O)O)cc1C,-5.79
2,CN(C)N1C(=O)c2c(Cl)c(Cl)c(Cl)c(Cl)c2C1=O,0.5
3,CCCCCCCCCCC(C(=O)O)C1(C(=O)O)CCC(=O)O1 (configuration not stated),10.41
4,Cc1ccc(Nc2c(O)ncnc2O)cc1C,-4.13

# Tested on: Escherichia coli
# Assay: Antibacterial activity against Escherichia coli ATCC 25922 (CO-ADD:GN_001); MIC in CAMBH media using NBS plates, by Resazurin F(560/590)
# Type: functional
# Settings: Concentration 20 uM, ASSAY_TEST Inhibition of Bacterial Growth, detection method Resazurin, Fluorescence (ex560/em590), MEDIA CAMHB, plate type 384well, CORNING #3640, time 18 hr
row,SMILES,Inhibition [%]
1,NC(=O)C1=CC2C3C=CC2(O)C(=O)OC3O1 (configuration not stated),-7.05
2,CC12C(=O)N(c3nccs3)C(=O)C1(C)C1CCC2O1 (configuration not stated),7.81
3,O=C(O)c1nn(-c2ccccc2-c2nnc(O)nc2O)c(=O)[nH]c1=O,9.27
4,Cc1ccc(/N=N/c2ccc(N)cc2C)c(S(N)(=O)=O)c1,2.58
5,CCCN=C(S)Nc1ccccc1,-3.75
6,O=C(N(c1ccccc1)c1ccccc1)N(c1ccccc1)c1ccccc1,8.76
7,Clc1[nH]cnc2nccc1-2,0.3
8,COc1ccc(OC)c(NC(=O)c2cc3oc4ccccc4c3cc2O)c1,5.92
9,Cc1nc(Br)c(Br)c(C)c1Br,7.33
10,COc1ccc(C(=S)N2CCN(c3ccccc3C)CC2)cc1,15.7
11,Nc1ccc(NC(=O)Nc2ccc(N)cc2)cc1,5.61
12,c1ccc2[nH]c(-c3ccncc3)nc2c1,7.11
13,CCOC(=O)Nc1c(Cl)n(C)c(=O)n(C)c1=O,-16.55
14,CC(NC(=O)c1ccc(Cl)c(Cl)c1)c1ccc(-c2ccccc2)cc1 (configuration not stated),12.06
15,Oc1ccc(Nc2ccc3ccccc3c2)cc1,-3.9
16,CCN(CC)C(=O)Cn1ccc(NC(C)=O)nc1=O,5.52
17,Cc1ccn(C)c(=N)c1,8.42
18,NC(=O)c1nnsc1-c1ccc(-c2snnc2C(N)=O)cc1,9.34
19,Cc1cc(N2CCOCC2)nc(N2CCOCC2)n1,6.71
20,N#Cc1c(N)nc(N)nc1Nc1ccc(Br)cc1,-5.32

row,SMILES,Inhibition [%]
1,COc1ccc2c(c1)CCCN2C(=N)Nc1ccc(Cl)cc1,-14.68
2,C=CCNC(S)=NCC,11.35
3,Nc1nc(O)c2ncn(C3CCCC3)c2n1,3.79
4,COC(=O)Cc1[nH]c(O)nc1C(=O)OC,3.06
5,Cc1cn(C2CC(O)C(CO)O2)c(=O)n(Cc2ccccc2)c1=O (configuration not stated),7.7
6,Cc1cccnc1N=C(S)Nc1ncccc1C,9.06
7,N#Cc1nnn(-c2ccc(Cl)cc2)c1N,11.71
8,Nc1n[nH]c(CO)n1.O=C(O)CO,3.45
9,CS(=O)(=O)O.OC(c1cc(C(F)(F)F)nc2c(Cl)cc(Cl)cc12)C1CCCCN1 (configuration not stated),19.86
10,Cc1cc(NC(=O)NC(=O)c2ccccc2NC(=O)C(C)N)ccc1Oc1ncc(Br)cn1.Cl (configuration not stated),11.58
11,C=C1CC2(OC1=O)c1ccccc1CCc1ccccc12,2.27
12,CC(=O)/C=C(\C)Nc1ccccc1O,7.16
13,CCCOc1ccc(-c2nc(-c3ccc(N)cc3)cs2)cc1,2.89
14,Clc1nnc(NC2CCCCC2)c(Cl)c1Cl,15.05
15,Clc1ccc(-c2nc(-c3cc4cc(Cl)ccc4o3)cs2)cc1,11.7
16,CC(=O)Nc1c(C)cc(OCC(=O)O)cc1C,3.28
17,CN(C)N1C(=O)c2c(Cl)c(Cl)c(Cl)c(Cl)c2C1=O,6.02
18,CCCCCCCCCCC(C(=O)O)C1(C(=O)O)CCC(=O)O1 (configuration not stated),4.35
19,Cc1ccc(Nc2c(O)ncnc2O)cc1C,-16.23

# Tested on: Klebsiella pneumoniae
# Settings: Concentration 20 uM; ASSAY_TEST Inhibition of Bacterial Growth; detection method Absorption (OD600); MEDIA CAMHB; plate type 384well; NBS; CORNING #3640; time 18 hr
row,SMILES,Inhibition [%]
1,NC(=O)C1=CC2C3C=CC2(O)C(=O)OC3O1 (configuration not stated),15.67
2,CC12C(=O)N(c3nccs3)C(=O)C1(C)C1CCC2O1 (configuration not stated),14.08
3,O=C(O)c1nn(-c2ccccc2-c2nnc(O)nc2O)c(=O)[nH]c1=O,22.91
4,Cc1ccc(/N=N/c2ccc(N)cc2C)c(S(N)(=O)=O)c1,0.06
5,CCCN=C(S)Nc1ccccc1,7.36
6,O=C(N(c1ccccc1)c1ccccc1)N(c1ccccc1)c1ccccc1,13.27
7,Clc1[nH]cnc2nccc1-2,29.26
8,COc1ccc(OC)c(NC(=O)c2cc3oc4ccccc4c3cc2O)c1,9.42
9,Cc1nc(Br)c(Br)c(C)c1Br,11.41
10,COc1ccc(C(=S)N2CCN(c3ccccc3C)CC2)cc1,10.93
11,Nc1ccc(NC(=O)Nc2ccc(N)cc2)cc1,0.94
12,c1ccc2[nH]c(-c3ccncc3)nc2c1,18.73
13,CCOC(=O)Nc1c(Cl)n(C)c(=O)n(C)c1=O,17.7
14,CC(NC(=O)c1ccc(Cl)c(Cl)c1)c1ccc(-c2ccccc2)cc1 (configuration not stated),14.03
15,Oc1ccc(Nc2ccc3ccccc3c2)cc1,4.89
16,CCN(CC)C(=O)Cn1ccc(NC(C)=O)nc1=O,3.42
17,Cc1ccn(C)c(=N)c1,11.41
18,NC(=O)c1nnsc1-c1ccc(-c2snnc2C(N)=O)cc1,2.92
19,Cc1cc(N2CCOCC2)nc(N2CCOCC2)n1,4.64
20,N#Cc1c(N)nc(N)nc1Nc1ccc(Br)cc1,20.88

row,SMILES,Inhibition [%]
1,COc1ccc2c(c1)CCCN2C(=N)Nc1ccc(Cl)cc1,7.66
2,C=CCNC(S)=NCC,13
3,Nc1nc(O)c2ncn(C3CCCC3)c2n1,16.95
4,COC(=O)Cc1[nH]c(O)nc1C(=O)OC,20.66
5,Cc1cn(C2CC(O)C(CO)O2)c(=O)n(Cc2ccccc2)c1=O (configuration not stated),11.99
6,Cc1cccnc1N=C(S)Nc1ncccc1C,23.76
7,N#Cc1nnn(-c2ccc(Cl)cc2)c1N,-5.78
8,Nc1n[nH]c(CO)n1.O=C(O)CO,8.84
9,CS(=O)(=O)O.OC(c1cc(C(F)(F)F)nc2c(Cl)cc(Cl)cc12)C1CCCCN1 (configuration not stated),9.3
10,Cc1cc(NC(=O)NC(=O)c2ccccc2NC(=O)C(C)N)ccc1Oc1ncc(Br)cn1.Cl (configuration not stated),15.35
11,C=C1CC2(OC1=O)c1ccccc1CCc1ccccc12,9.76
12,CC(=O)/C=C(\C)Nc1ccccc1O,26.72
13,CCCOc1ccc(-c2nc(-c3ccc(N)cc3)cs2)cc1,4.45
14,Clc1nnc(NC2CCCCC2)c(Cl)c1Cl,1.58
15,Clc1ccc(-c2nc(-c3cc4cc(Cl)ccc4o3)cs2)cc1,9.81
16,CC(=O)Nc1c(C)cc(OCC(=O)O)cc1C,20.93
17,CN(C)N1C(=O)c2c(Cl)c(Cl)c(Cl)c(Cl)c2C1=O,6.84
18,CCCCCCCCCCC(C(=O)O)C1(C(=O)O)CCC(=O)O1 (configuration not stated),3.55
19,Cc1ccc(Nc2c(O)ncnc2O)cc1C,1.1
